Measured values published in PubChem BioAssay AID1159580 (chemical genetic matrix, 2015).
In all, about 5,500 compounds went through this assay and about 2,000 (36%) were called active. Not shown: some 18% with an inconclusive outcome. Cut-off read from the data, not from the text of the source: active = normalized growth mostly below about 0.91 (no sharp cut-off); inconclusive = no clear call, values can overlap the other calls; inactive = mostly above about 0.92. The list shows a part of the results.

Assay: chemical genetic growth profiling, strain panel (AID 1159580);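 note: tested at 20 µM; growth read once vehicle control cultures reached saturation at 30 °C; 1 = growth at the plate median or of vehicle wells; lower values mean less growth of the strain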
Settings: growth OD
[1] = S. cerevisiae deletion strains, locus YAL013W, strain DEP1, stronger effect = lower value
[2] = S. cerevisiae deletion strains, locus YGR078C, strain PAC10, stronger effect = lower value
[3] = S. cerevisiae deletion strains, locus YJR075W, strain HOC1, stronger effect = lower value
[4] = S. cerevisiae deletion strains, locus YMR307W, strain GAS1, stronger effect = lower value
[5] = S. cerevisiae deletion strains, locus YNL322C, strain KRE1, stronger effect = lower value
[6] = S. cerevisiae deletion strains, locus YPL055C, strain LGE1, stronger effect = lower value
[7] = S. cerevisiae deletion strains, locus YBR229C, strain ROT2, stronger effect = lower value
[8] = S. cerevisiae deletion strains, locus YDL101C, strain DUN1, stronger effect = lower value
[9] = S. cerevisiae deletion strains, locus YDL134C, strain PPH21, stronger effect = lower value
[10] = S. cerevisiae deletion strains, locus YDR150W, strain NUM1, stronger effect = lower value
[11] = S. cerevisiae deletion strains, locus YEL061C, strain CIN8, stronger effect = lower value
[12] = S. cerevisiae deletion strains, locus YHR030C, strain SLT2, stronger effect = lower value
[13] = S. cerevisiae deletion strains, locus YHR087W, strain rtc3, stronger effect = lower value
[14] = S. cerevisiae deletion strains, locus YJR043C, strain POL32, stronger effect = lower value
[15] = S. cerevisiae deletion strains, locus YLR039C, strain RIC1, stronger effect = lower value
[16] = S. cerevisiae deletion strains, locus YLR058C, strain SHM2 (second series), stronger effect = lower value
[17] = S. cerevisiae deletion strains, locus YLR085C, strain ARP6, stronger effect = lower value
[18] = S. cerevisiae deletion strains, locus YLR262C, strain YPT6, stronger effect = lower value
[19] = S. cerevisiae deletion strains, locus YML094W, strain GIM5, stronger effect = lower value
[20] = S. cerevisiae deletion strains, locus YMR219W, strain ESC1, stronger effect = lower value
[21] = S. cerevisiae deletion strains, locus YMR263W, strain SAP30, stronger effect = lower value
[22] = S. cerevisiae deletion strains, locus YNL153C, strain GIM3, stronger effect = lower value
[23] = S. cerevisiae deletion strains, locus YNL298W, strain CLA4 (second series), stronger effect = lower value
[24] = S. cerevisiae deletion strains, locus YNR030W, strain Alg12, stronger effect = lower value
[25] = S. cerevisiae deletion strains, locus YPL241C, strain CIN2, stronger effect = lower value
[26] = S. cerevisiae deletion strains, locus YPR135W, strain CTF4, stronger effect = lower value
[27] = S. cerevisiae deletion strains, locus YHR079C, strain IRE1, stronger effect = lower value
[28] = S. cerevisiae deletion strains, locus YJL095W, strain BCK1, stronger effect = lower value
[29] = S. cerevisiae deletion strains, locus YJR066W, strain TOR1, stronger effect = lower value
[30] = S. cerevisiae deletion strains, locus YLR113W, strain HOG1, stronger effect = lower value
[31] = S. cerevisiae deletion strains, locus YNL183C, strain NPR1, stronger effect = lower value
[32] = S. cerevisiae deletion strains, locus YOR231W, strain MKK1, stronger effect = lower value
[33] = S. cerevisiae deletion strains, locus YPL256C, strain CLN2, stronger effect = lower value

Measured: normalized growth

CCNC(=O)C1OC(n2cnc3c(NCc4ccccc4)ncnc32)C(O)C1O (centres undefined)
inactive: [1] 0.989 | S. cerevisiae deletion strains, locus YAL040C, strain CLN3, stronger effect = lower value 0.987 | S. cerevisiae deletion strains, locus YCL061C, strain MRC1 (second series), stronger effect = lower value 1.01 | S. cerevisiae deletion strains, locus YDR363W, strain ESC2, stronger effect = lower value 0.958 | S. cerevisiae deletion strains, locus YER002W, strain NOP16, stronger effect = lower value 1.01 | [2] 0.979 | [3] 1 | [4] 1 | S. cerevisiae deletion strains, locus YNL128W, strain TEP1, stronger effect = lower value 0.959 | S. cerevisiae deletion strains, locus YNL175C, strain NOP13, stronger effect = lower value 0.967 | S. cerevisiae deletion strains, locus YNL197C, strain WHI3, stronger effect = lower value 0.95 | S. cerevisiae deletion strains, locus YNL224C, strain SQS1, stronger effect = lower value 0.984 | [5] 0.99 | S. cerevisiae deletion strains, locus YOR083W, strain WHI5 (second series), stronger effect = lower value 0.956 | [6] 1

Cc1noc(N)c1C(N)=S
inactive: [1] 0.986 | [7] 1 | [8] 1.02 | [9] 0.993 | [10] 1 | [11] 1 | [2] 1.02 | [12] 1.05 | [13] 1 | [14] 1.01 | [3] 1.05 | [15] 1.05 | [16] 1 | [17] 1.17 | [18] 1.01 | [19] 0.99 | [20] 1.01 | [21] 1 | [22] 1.01 | [23] 1.03 | [5] 0.998 | [24] 0.995 | [6] 1.01 | [26] 0.982 | S. cerevisiae strains, strain wild type, stronger effect = lower value 0.986
active: [25] 1.17 [resistant]

Cc1noc(C)c1NC(N)=O
inactive: [1] 0.994 | [7] 0.989 | [8] 0.974 | [10] 0.979 | [11] 0.981 | [2] 0.983 | S. cerevisiae deletion strains, locus YGR229C, strain SMI1, stronger effect = lower value 1.03 | [12] 1.04 | [13] 0.968 | S. cerevisiae deletion strains, locus YJL187C, strain SWE1, stronger effect = lower value 0.998 | [14] 0.995 | [3] 1.04 | S. cerevisiae deletion strains, locus YKL190W, strain CNB1, stronger effect = lower value 1.01 | [15] 0.97 | [16] 0.992 | [17] 1.01 | [18] 0.997 | [19] 0.952 | [20] 0.993 | [21] 1.03 | [4] 1.21 | [22] 0.999 | [23] 0.978 | [5] 0.987 | [24] 0.987 | S. cerevisiae deletion strains, locus YOL006C, strain TOP1, stronger effect = lower value 1.04 | [6] 0.975 | [25] 0.986 | [26] 0.898

OC1CCN(c2cc(C(F)(F)F)nc3cc(Cl)cc(Cl)c23)CC1
inactive: S. cerevisiae deletion strains, locus YAR019C, strain CDC15, stronger effect = lower value 0.982 | S. cerevisiae deletion strains, locus YBL105C, strain PKC1, stronger effect = lower value 0.984 | S. cerevisiae deletion strains, locus YBR135W, strain CKS1, stronger effect = lower value 0.978 | S. cerevisiae deletion strains, locus YBR136W, strain MEC1, stronger effect = lower value 0.978 | S. cerevisiae deletion strains, locus YBR160W, strain CDC28, stronger effect = lower value 0.973 | S. cerevisiae deletion strains, locus YDL017W, strain CDC7, stronger effect = lower value 0.977 | S. cerevisiae deletion strains, locus YDL028C, strain MPS1, stronger effect = lower value 0.982 | [8] 0.976 | S. cerevisiae deletion strains, locus YDL108W, strain KIN28, stronger effect = lower value 0.979 | S. cerevisiae deletion strains, locus YDL132W, strain cdc53, stronger effect = lower value 0.969 | S. cerevisiae deletion strains, locus YDL214C, strain PRR2, stronger effect = lower value 0.98 | S. cerevisiae deletion strains, locus YDR052C, strain DBF4, stronger effect = lower value 0.989 | S. cerevisiae deletion strains, locus YDR054C, strain cdc34, stronger effect = lower value 0.969 | S. cerevisiae deletion strains, locus YDR226W, strain ADK1, stronger effect = lower value 0.973 | S. cerevisiae deletion strains, locus YDR477W, strain SNF1, stronger effect = lower value 0.913 | S. cerevisiae deletion strains, locus YER123W, strain YCK3, stronger effect = lower value 0.965 | S. cerevisiae deletion strains, locus YER133W, strain GLC7, stronger effect = lower value 0.971 | S. cerevisiae deletion strains, locus YFL009W, strain cdc4, stronger effect = lower value 0.986 | S. cerevisiae deletion strains, locus YFL029C, strain CAK1, stronger effect = lower value 0.984 | S. cerevisiae deletion strains, locus YFR003C, strain YPI1, stronger effect = lower value 0.978 | S. cerevisiae deletion strains, locus YFR019W, strain FAB1, stronger effect = lower value 1 | S. cerevisiae deletion strains, locus YFR028C, strain CDC14, stronger effect = lower value 0.979 | S. cerevisiae deletion strains, locus YGR040W, strain KSS1, stronger effect = lower value 0.921 | S. cerevisiae deletion strains, locus YGR052W, strain FMP48, stronger effect = lower value 1.1 | S. cerevisiae deletion strains, locus YGR092W, strain DBF2, stronger effect = lower value 0.994 | [27] 0.979 | S. cerevisiae deletion strains, locus YHR082C, strain KSP1, stronger effect = lower value 1.06 | S. cerevisiae deletion strains, locus YHR205W, strain SCH9, stronger effect = lower value 0.975 | S. cerevisiae deletion strains, locus YIL147C, strain SLN1, stronger effect = lower value 0.976 | [28] 0.887 | S. cerevisiae deletion strains, locus YJL128C, strain PBS2, stronger effect = lower value 0.989 | S. cerevisiae deletion strains, locus YJL157C, strain FAR1, stronger effect = lower value 0.972 | S. cerevisiae deletion strains, locus YJR016C, strain ILV3, stronger effect = lower value 0.984 | S. cerevisiae deletion strains, locus YJR066W, strain TOR1 (second series), stronger effect = lower value 0.963 | [29] 0.938 | S. cerevisiae deletion strains, locus YKL048C, strain ELM1, stronger effect = lower value 0.979 | S. cerevisiae deletion strains, locus YKL067W, strain YNK1, stronger effect = lower value 0.977 | S. cerevisiae deletion strains, locus YKL101W, strain HSL1, stronger effect = lower value 0.984 | S. cerevisiae deletion strains, locus YKL193C, strain SDS22, stronger effect = lower value 0.969 | S. cerevisiae deletion strains, locus YKL203C, strain TOR2, stronger effect = lower value 0.987 | [30] 0.951 | S. cerevisiae deletion strains, locus YLR133W, strain CKI1, stronger effect = lower value 0.976 | S. cerevisiae deletion strains, locus YLR403W, strain SFP1, stronger effect = lower value 0.992 | S. cerevisiae deletion strains, locus YML070W, strain DAK1, stronger effect = lower value 0.969 | S. cerevisiae deletion strains, locus YMR001C, strain CDC5, stronger effect = lower value 0.971 | S. cerevisiae deletion strains, locus YMR205C, strain PFK2 (second series), stronger effect = lower value 0.975 | S. cerevisiae deletion strains, locus YMR277W, strain FCP1, stronger effect = lower value 0.97 | S. cerevisiae deletion strains, locus YNL006W, strain LST8, stronger effect = lower value 0.968 | S. cerevisiae deletion strains, locus YNL020C, strain ARK1, stronger effect = lower value 0.972 | S. cerevisiae deletion strains, locus YNL161W, strain CBK1, stronger effect = lower value 0.975 | [31] 0.971 | S. cerevisiae deletion strains, locus YNL207W, strain RIO2, stronger effect = lower value 0.979 | S. cerevisiae deletion strains, locus YNL222W, strain SSU72, stronger effect = lower value 0.98 | S. cerevisiae deletion strains, locus YNL307C, strain MCK1 (second series), stronger effect = lower value 0.962 | S. cerevisiae deletion strains, locus YOL078W, strain AVO1, stronger effect = lower value 0.98 | S. cerevisiae deletion strains, locus YOL136C, strain PFK27, stronger effect = lower value 0.981 | S. cerevisiae deletion strains, locus YOR061W, strain CKA2, stronger effect = lower value 0.964 | S. cerevisiae deletion strains, locus YOR119C, strain RIO1, stronger effect = lower value 1.01 | [32] 0.946 | S. cerevisiae deletion strains, locus YOR329C, strain SCD5, stronger effect = lower value 0.986 | S. cerevisiae deletion strains, locus YPL031C, strain PHO85, stronger effect = lower value 0.908 | S. cerevisiae deletion strains, locus YPL153C, strain RAD53, stronger effect = lower value 0.937 | S. cerevisiae deletion strains, locus YPL204W, strain HRR25, stronger effect = lower value 0.938 | S. cerevisiae deletion strains, locus YPL209C, strain IPL1, stronger effect = lower value 0.971 | [33] 0.947 | S. cerevisiae deletion strains, locus YPR025C, strain CCL1, stronger effect = lower value 0.969 | S. cerevisiae deletion strains, locus YPR106W, strain ISR1, stronger effect = lower value 0.991 | S. cerevisiae deletion strains, locus YPR111W, strain DBF20, stronger effect = lower value 0.985 | S. cerevisiae deletion strains, strain NNK1, stronger effect = lower value 1 | S. cerevisiae deletion strains, strain TSCII, stronger effect = lower value 0.97
active: [12] 0.793

CC(=O)Nc1c(I)c(NC(C)=O)c(I)c(C(=O)O)c1I
inactive: [12] 0.975 | [27] 1 | [28] 0.989 | [29] 0.932 | [30] 0.977 | [31] 0.941 | [32] 0.99 | [33] 0.974

CC(=O)Nc1c(C)c(C)c(C)c(C)c1NC(C)=O
inactive: [1] 1.01 | [7] 1.01 | [8] 1 | [9] 1 | [10] 0.989 | [11] 1.02 | [2] 0.994 | [12] 1.14 | [13] 0.997 | [14] 1.01 | [3] 0.988 | [15] 1.04 | [16] 1.02 | [17] 1.07 | [18] 1.02 | [19] 1.04 | [20] 1.02 | [21] 1.01 | [22] 0.995 | [23] 1.06 | [5] 1.01 | [24] 1.03 | [6] 1.03 | [26] 1.09
active: [25] 1.15 [resistant]
